“And” between values parts separate entries of the source, which are not always exact repeats. Equal entries are not always repeated. Inconclusive results are not listed. The source made the active and inactive calls. Unless noted, calls come from the whole dose curve.

Assay [1] in a line: Nuclear factor erythroid 2-related factor 2/antioxidant responsive element (Nrf2/ARE) small molecule agonists: qHTS cell viability counter screen in human keratinocytes (AID 1919968; active = well fitted curve in the direction sought with a large enough effect in the repeat runs; an effect the other way counts as inactive or inconclusive; note: nearly all actives have a fitted effect of over 55% in size; note: potency is the fitted concentration of half-maximal effect). In short, it runs like this: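 In human HaCaT keratinocytes stably expressing an ARE-driven luciferase, compound exposure lasted 23 h at 37 C under 5% CO2. Viable cells are quantified with a protease-based fluorogenic reagent (CellTiter-Fluor) read 1 h after addition.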
Background: In qHTS, concentration-response curves come from the screen itself.

Assay [2] in a line: Nuclear factor erythroid 2-related factor 2/antioxidant responsive element (Nrf2/ARE) small molecule agonists: luciferase reporter gene qHTS assay in human keratinocytes (AID 1919969). Note: nearly all actives have a fitted effect of over 35% in size. For orientation: A reporter such as luciferase makes a cellular process visible.
For assay [3], the target named is KiSS-1 receptor (Homo sapiens) (UniProt Q969F8). The experiment in a line: Human kisspeptin (KISS1R) small molecule agonists, calcium flux assay in KISS1R-HEK293 cells (AID 1920064; active = well fitted curve in the direction sought with a large enough effect in the repeat runs; an effect the other way counts as inactive or inconclusive). In short, it runs like this: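 Concentration-response testing used 15 concentrations in triplicate on human KISS1R-expressing HEK293 cells. Calcium-dependent fluorescence (Ex/Em 480/540) was followed kinetically for 3 min after compound transfer.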
(Calcium assays in cells follow changes in intracellular calcium, usually with a dye or a luminescent sensor.)

Assay [4] is described as follows: p53 small molecule agonists, cell-based qHTS assay with human liver microsomes (AID 1963577). The procedure, abridged: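 In this qHTS, p53 response-element beta-lactamase cells receive test compound together with a microsome/NADPH activating system (0.5 mg/mL final each) and are incubated 16 h at 37 C before LiveBLAzer fluorescence detection.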
Assay [5] is described as follows: p53 small molecule agonists, cell-based qHTS assay with rat liver microsomes (AID 1963578). The procedure, abridged:
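Agonist mode in p53RE-bla reporter cells, with compounds co-incubated 16 h at 37 C alongside 0.5 mg/mL rat liver microsomes and 0.5 mg/mL NADPH (final), followed by a 2 h LiveBLAzer detection step.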

A short description of assay [6]: p53 small molecule agonists, cell-based qHTS assay with human liver microsomes: qHTS cell viability counter screen (AID 1963579). Note: nearly all actives have a fitted effect of over 45% in size. The procedure, abridged:
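Metabolically activated exposure: compounds, human liver microsomes and NADPH (0.5 mg/mL final apiece) were added to p53RE-bla cells seeded 5 h earlier, left 16 h at 37 C, and then assessed for viability by CellTiter-Glo luminescence.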

Assay [7] in a line: p53 small molecule agonists, cell-based qHTS assay with rat liver microsomes: qHTS cell viability counter screen (AID 1963580). Note: nearly all actives have a fitted effect of over 45% in size. The procedure, abridged: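 Counter screen for cytotoxicity under metabolic activation: rat liver microsomes and NADPH, 0.5 mg/mL final each, added with compounds to p53RE-bla HCT-116 cells; 16 h at 37 C, then ATP luminescence read.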
The nature of assay [8]: p53 small molecule agonists, cell-based qHTS assay: qHTS cell viability counter screen (AID 1963581). Note: nearly all actives have a fitted effect of over 45% in size. The procedure, abridged:
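Luminescence from CellTiter-Glo, reflecting ATP content, serves as the cytotoxicity measure; it is taken after the 2 h reporter substrate step in HCT-116 p53RE-bla cells dosed for 16 h at 37 C.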

Assay [9] is described as follows: p53 small molecule agonists, cell-based qHTS assay (AID 1963582; active = well fitted activation curve with a large enough effect in the signal ratio in the repeat runs, not every such curve was filed as active; the % refers to the signal ratio). The procedure, abridged: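 After plating, p53RE-bla cells sat 5 h in the incubator; compounds or DMSO vehicle were pinned in; a 16 h incubation at 37 C followed; FRET substrate was added and, 2 h later at RT, fluorescence was measured.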
Assay [10] can be described thus: cAMP Responsive Elements (CRE) small molecule agonists, cell-based qHTS assay (AID 1963590). Note: potency is the fitted concentration of half-maximal effect. In short, it runs like this: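 Compound exposure lasted 3 h at 37 C/5% CO2 in CRE-bla HEK 293T cells grown in assay medium with 10% dialyzed FBS and 25 mM HEPES. Reporter signal came from LiveBLAzer B/G FRET substrate, 2 h, room temperature.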
A short description of assay [11]: cAMP Responsive Elements (CRE) small molecule antagonists, cell-based qHTS assay (AID 1963591; active = well fitted inhibition curve with a large enough effect in the signal ratio in the repeat runs, not every such curve was filed as active; the % refers to the signal ratio). The procedure, abridged: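 Stimulation used NKH477 at a final 0.25 uM for 3 h in compound-treated CRE-bla HEK293T cells, seeded 18 h beforehand. Reporter activity was measured with LiveBLAzer B/G FRET substrate after 2 h at room temperature.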
The target of assay [12] is Beta-2 adrenergic receptor (Homo sapiens) (UniProt P07550). The assay is described as follows: Adrenergic beta2 receptor (ADRB2) small molecule antagonists, cell-based qHTS assay (AID 1963592). Note: series mostly up to about 92 µM; nearly all actives have a fitted effect of over 50% in size. The procedure, abridged: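 Assay format: CHO-ADRB2 cells, 18-20hr seeding at 37C/5% CO2, then compound plus 1nM isoproterenol agonist mix for 0.5hr RT. Homogeneous time-resolved fluorescence cAMP detection after 1hr, expressed as 665/615 nm ratio.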

For assay [13] the target is unchanged. The experiment in a line: Adrenergic beta2 receptor (ADRB2) small molecule agonists, cell-based qHTS assay (AID 1963593).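 Note: CHO cells stably overexpressing human ADRB2.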 In short, it runs like this:
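CHO cells stably over-expressing ADRB2 were plated overnight at 37C, then dosed with compounds plus a stimulation mix containing 100uM IBMX and 25uM Ro-20-1724 for 0.5hr at room temperature. cAMP was measured by HTRF competition, 1hr.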

Assay [14] has as its target D(2) dopamine receptor (Homo sapiens) (UniProt P14416). The assay is described as follows: Dopamine D2 receptor (DRD2) small molecule agonists, cell-based qHTS assay (AID 1963594). Note: nearly all actives have a fitted effect of over 35% in size. The procedure, abridged: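 HEK293 cells stably expressing DRD2 were cultured 24 h at 37 C, then given Ro20-1724 (0.1 mM final) and compounds for 10 min at room temperature. NKH477 (200nM) was then added for 30 min. cAMP was read by HTRF.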

Assay [15] shares this target. The experiment in a line: Dopamine D2 receptor (DRD2) small molecule antagonists, cell-based qHTS assay (AID 1963595; active = well fitted inhibition curve with a large enough effect in the signal ratio in the repeat runs, with a control signal flat; the % refers to the signal ratio). The procedure, abridged: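 HEK293 cells stably expressing DRD2, preincubated with 0.1 mM Ro20-1724 and compounds 10 min, were stimulated with 200 nM NKH477 plus 12 nM quinpirole for 30 min at room temperature; cAMP measured by HTRF (665/620 nm).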

In assay [16] the target is 5-hydroxytryptamine receptor 2A (Homo sapiens) (UniProt P28223). The assay is described as follows: 5-hydroxytryptamine receptor 2A (HTR2A) small molecule antagonists, cell-based qHTS assay (AID 1963586). Note: nearly all actives have a fitted effect of over 45% in size. The procedure, abridged:
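CHO cells stably expressing human HTR2A were plated for 18 h at 37 C, then loaded with calcium dye for 1 h. Compounds were preincubated 5 min at room temperature before DOI (4 nM solution) was added. Kinetic fluorescence was read for 3 min.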

For assay [17] the target is unchanged. The experiment in a line: 5-hydroxytryptamine receptor 2A (HTR2A) small molecule agonists, cell-based qHTS assay (AID 1963587). Note: nearly all actives have a fitted effect of over 30% in size. In short, it runs like this: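 HTR2A-CHO cells, plated 18 h at 37 C/5% CO2, dye-loaded 1 h at 37 C; compounds in DMSO added by pin tool (agonist mode). Intracellular calcium flux read as kinetic fluorescence on FDSS over 2 min at 1 s intervals.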

The target of assay [18] is Muscarinic acetylcholine receptor M1 (Homo sapiens) (UniProt P11229). The assay is described as follows: Cholinergic receptor muscarinic 1 (CHRM1) small molecule antagonists, cell-based qHTS assay (AID 1963588). Note: nearly all actives have a fitted effect of over 40% in size. In short, it runs like this:
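Compounds were tested at 15 concentrations in three independent runs. Dye-loaded CHRM1-CHO cells were exposed 5 min at room temperature before stimulation by acetylcholine added at 50nM. Intracellular calcium was read kinetically on FDSS for 3 min.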

The target is the same in assay [19]. The assay is described as follows: Cholinergic receptor muscarinic 1 (CHRM1) small molecule agonists, cell-based qHTS assay (AID 1963589). Note: nearly all actives have a fitted effect of over 35% in size. The procedure, abridged: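 Fluorescent calcium dye reports M1 activation in stably transfected CHO cells. Compounds, 15 concentrations, added after 1 h dye loading at 37 C; kinetic reading at 1 sec intervals.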
For assay [20], the target named is Gonadotropin-releasing hormone receptor (Homo sapiens) (UniProt P30968). The assay is described as follows: Human gonadotropin-releasing hormone receptor (GnRHR) small molecule agonists, calcium flux assay in GnRHR-HEK293 cells (AID 1920063). Note: nearly all actives have a fitted effect of over 35% in size. The procedure, abridged:
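Intracellular calcium rise is the read-out: engineered human GnRHR HEK293 cells, dye-loaded, are exposed to DMSO-dissolved compounds and fluorescence at Ex/Em 480/540 is tracked for 3 min.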

Chain of Muscarinic acetylcholine receptor M1 (Homo sapiens) (P11229 whole entry, looked up): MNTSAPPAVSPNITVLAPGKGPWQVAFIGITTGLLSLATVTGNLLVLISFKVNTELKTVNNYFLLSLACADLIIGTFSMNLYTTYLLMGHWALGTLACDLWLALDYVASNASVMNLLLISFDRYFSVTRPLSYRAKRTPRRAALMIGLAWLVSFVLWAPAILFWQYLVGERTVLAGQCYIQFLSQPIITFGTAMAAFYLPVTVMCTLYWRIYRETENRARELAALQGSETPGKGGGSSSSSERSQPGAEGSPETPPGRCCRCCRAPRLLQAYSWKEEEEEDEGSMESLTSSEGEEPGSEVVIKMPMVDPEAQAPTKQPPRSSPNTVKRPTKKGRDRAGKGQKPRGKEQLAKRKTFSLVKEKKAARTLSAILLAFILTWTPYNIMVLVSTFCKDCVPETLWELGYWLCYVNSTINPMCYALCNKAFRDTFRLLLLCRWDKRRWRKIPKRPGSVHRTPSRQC
Chain of D(2) dopamine receptor (Homo sapiens) (P14416 whole entry, looked up): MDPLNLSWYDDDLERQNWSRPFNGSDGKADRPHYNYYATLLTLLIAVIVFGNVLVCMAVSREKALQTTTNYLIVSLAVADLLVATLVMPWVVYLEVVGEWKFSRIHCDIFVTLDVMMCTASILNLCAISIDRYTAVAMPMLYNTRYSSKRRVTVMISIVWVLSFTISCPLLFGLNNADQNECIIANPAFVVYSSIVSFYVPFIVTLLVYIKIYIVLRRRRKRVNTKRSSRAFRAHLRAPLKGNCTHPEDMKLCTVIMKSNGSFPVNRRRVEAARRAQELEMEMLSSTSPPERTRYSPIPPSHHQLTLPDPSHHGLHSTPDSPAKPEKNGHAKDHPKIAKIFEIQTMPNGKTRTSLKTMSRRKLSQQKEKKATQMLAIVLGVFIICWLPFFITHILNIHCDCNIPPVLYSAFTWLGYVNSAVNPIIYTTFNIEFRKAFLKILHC
Chain of Gonadotropin-releasing hormone receptor (Homo sapiens) (P30968 whole entry, looked up): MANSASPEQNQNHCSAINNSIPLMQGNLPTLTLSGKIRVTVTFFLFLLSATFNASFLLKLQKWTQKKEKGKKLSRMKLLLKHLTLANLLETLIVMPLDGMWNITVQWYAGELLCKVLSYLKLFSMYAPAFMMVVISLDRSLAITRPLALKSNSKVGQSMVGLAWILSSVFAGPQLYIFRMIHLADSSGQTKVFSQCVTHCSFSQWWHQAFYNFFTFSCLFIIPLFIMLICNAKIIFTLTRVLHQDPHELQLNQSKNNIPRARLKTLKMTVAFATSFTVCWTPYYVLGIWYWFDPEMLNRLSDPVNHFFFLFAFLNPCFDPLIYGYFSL
Chain of 5-hydroxytryptamine receptor 2A (Homo sapiens) (P28223 whole entry, looked up): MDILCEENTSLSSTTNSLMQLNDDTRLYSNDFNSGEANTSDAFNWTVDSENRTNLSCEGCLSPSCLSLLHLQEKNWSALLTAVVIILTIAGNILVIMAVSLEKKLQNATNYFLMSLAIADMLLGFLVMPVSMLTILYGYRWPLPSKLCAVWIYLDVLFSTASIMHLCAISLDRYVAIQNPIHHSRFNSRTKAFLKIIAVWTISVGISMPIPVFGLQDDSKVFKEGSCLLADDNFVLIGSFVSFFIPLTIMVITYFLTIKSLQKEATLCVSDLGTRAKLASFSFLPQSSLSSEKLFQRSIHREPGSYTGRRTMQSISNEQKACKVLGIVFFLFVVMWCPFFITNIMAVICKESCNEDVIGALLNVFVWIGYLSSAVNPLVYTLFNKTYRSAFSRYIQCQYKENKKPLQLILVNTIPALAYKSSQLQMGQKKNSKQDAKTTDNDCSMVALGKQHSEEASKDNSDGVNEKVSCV
Chain of KiSS-1 receptor (Homo sapiens) (Q969F8 whole entry, looked up): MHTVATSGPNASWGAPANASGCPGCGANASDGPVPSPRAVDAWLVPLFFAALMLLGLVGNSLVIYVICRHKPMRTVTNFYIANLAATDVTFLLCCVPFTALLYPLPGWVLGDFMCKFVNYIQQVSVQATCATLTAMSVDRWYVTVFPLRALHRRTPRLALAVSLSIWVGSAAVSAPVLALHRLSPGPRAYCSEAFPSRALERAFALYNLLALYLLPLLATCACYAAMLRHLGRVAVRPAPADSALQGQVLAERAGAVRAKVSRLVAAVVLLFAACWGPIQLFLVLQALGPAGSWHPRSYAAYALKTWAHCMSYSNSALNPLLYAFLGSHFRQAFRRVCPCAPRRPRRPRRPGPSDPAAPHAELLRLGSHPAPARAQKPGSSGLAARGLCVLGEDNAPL
Chain of Beta-2 adrenergic receptor (Homo sapiens) (P07550 whole entry, looked up): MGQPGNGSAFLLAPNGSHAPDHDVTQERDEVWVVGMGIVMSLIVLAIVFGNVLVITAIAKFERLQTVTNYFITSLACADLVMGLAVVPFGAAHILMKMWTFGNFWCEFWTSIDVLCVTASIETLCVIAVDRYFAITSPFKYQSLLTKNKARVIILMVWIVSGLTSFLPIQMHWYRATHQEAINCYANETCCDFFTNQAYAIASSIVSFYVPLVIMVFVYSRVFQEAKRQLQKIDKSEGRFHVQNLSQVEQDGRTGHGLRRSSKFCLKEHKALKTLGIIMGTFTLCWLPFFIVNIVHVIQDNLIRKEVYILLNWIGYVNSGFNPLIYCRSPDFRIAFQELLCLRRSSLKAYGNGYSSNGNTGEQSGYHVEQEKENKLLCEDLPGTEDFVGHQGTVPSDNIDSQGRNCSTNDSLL

Turning to `NC(N)=NC(=O)c1nc(Cl)c(N)nc1N`, the Potency entry in [1], in assay [2], in [3], in [4], in assay [5] and in assay [6] was “inactive” each time. Further, the Potency result in [7], in [8], in assay [9], in assay [10], in assay [11] and in [12] was “inactive” in each case. Also, the Potency entry in assay [13], in assay [14] and in assay [15] was “inactive” throughout.
For the compound `O=C(O)c1cccc([N+](=O)[O-])c1`, the Potency entry in [1], in assay [2], in assay [3], in assay [4], in assay [5] and in assay [6] was “inactive” in each case. Further, the Potency result in [7], in assay [8], in assay [9], in assay [16], in [17] and in [18] was “inactive” in each case. The Potency entry in assay [19], in [10], in [11], in assay [12], in assay [13] and in assay [14] was “inactive” in each case. In addition, the Potency result in assay [15] is “inactive”.
As to `C#C[C@]1(O)CC[C@H]2[C@@H]3CCC4=Cc5oncc5C[C@]4(C)[C@H]3CC[C@@]21C`, the Potency in [1] is 61.1 µM (active) and 23.7 µM (active); in [10], 29.8 µM (active). Also, the Potency entry in [2], in [20], in [5], in [6], in assay [7] and in [8] was “inactive” each time. For the same compound, the Potency entry in assay [12], in assay [14] and in assay [15] was “inactive” each time.
Take `CCCCOC(=O)CC(CC(=O)OCCCC)(OC(C)=O)C(=O)OCCCC`: the Potency result in [1], in assay [2], in [3], in [4], in assay [5] and in [6] was “inactive” in each case. The Potency entry in assay [7], in assay [8], in assay [9], in assay [16], in [17] and in assay [18] was “inactive” throughout. Moreover, the Potency entry in assay [19], in assay [10], in assay [12], in assay [14] and in assay [15] was “inactive” in each case.
Consider `CC(=O)Nc1ccc2c(c1)Cc1cc(NC(C)=O)ccc1-2`, for which the Potency result in [1], in [2], in assay [3], in assay [4], in [5] and in assay [6] was “inactive” each time. The Potency entry in assay [7], in [8], in assay [9], in assay [16], in assay [17] and in assay [18] was “inactive” throughout. Also, the Potency result in [19], in assay [11], in assay [12], in assay [13] and in assay [14] was “inactive” throughout.
As to `Cc1cccc(Nc2cc(Cl)nc(SCC(=O)O)n2)c1C`, the Potency result in [1], in [2], in [20], in assay [4], in assay [5] and in [6] was “inactive” each time. Further, the Potency entry in assay [12], in assay [13], in assay [14] and in assay [15] was “inactive” in each case.
For the compound `COc1ccc(C)cc1N`, the Potency entry in [1], in [2], in assay [20], in assay [4], in [6] and in [8] was “inactive” each time. Besides, the Potency result in [9], in assay [16], in assay [17], in assay [18], in [19] and in assay [10] was “inactive” in each case. Further, the Potency result in [11], in [12], in assay [13], in assay [14] and in assay [15] was “inactive” throughout.
